{"source": "PubChem BioAssay (EPA / NIEHS)", "key": {"[1]": {"target": "human Protein Tyrosine Phosphatase Non-receptor Type 2 (PTPN2), PTPN2 (gene 5771) (UniProt P17706)", "sequence (P17706 whole entry, looked up)": "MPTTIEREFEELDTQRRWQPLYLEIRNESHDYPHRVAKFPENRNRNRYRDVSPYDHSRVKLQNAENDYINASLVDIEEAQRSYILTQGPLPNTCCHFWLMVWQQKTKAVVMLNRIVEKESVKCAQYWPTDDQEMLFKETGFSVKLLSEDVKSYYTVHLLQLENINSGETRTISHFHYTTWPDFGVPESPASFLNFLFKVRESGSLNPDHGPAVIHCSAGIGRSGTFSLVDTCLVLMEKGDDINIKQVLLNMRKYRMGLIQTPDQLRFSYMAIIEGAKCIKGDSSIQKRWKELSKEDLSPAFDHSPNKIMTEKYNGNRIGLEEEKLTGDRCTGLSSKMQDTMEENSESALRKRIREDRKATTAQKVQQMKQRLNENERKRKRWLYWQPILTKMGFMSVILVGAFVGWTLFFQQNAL", "experiment": "NVS_ENZ_hPTPN2: NovaScreen (NVS) Enzymatic Assay for human Protein Tyrosine Phosphatase Non-receptor Type 2 (PTPN2) (AID 2283207)", "in_short": "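Activity measured as fluorescence after mobility-shift separation of substrate and product, 1 h after compound. Duplicate single-point 25 uM primary testing, concentration series for actives; inhibition scored as signal loss relative to DMSO baseline.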"}, "[2]": {"target": "human Protein Tyrosine Phosphatase Non-receptor Type 4 (PTPN4), PTPN4 (gene 5775) (UniProt P29074)", "sequence (P29074 whole entry, looked up)": "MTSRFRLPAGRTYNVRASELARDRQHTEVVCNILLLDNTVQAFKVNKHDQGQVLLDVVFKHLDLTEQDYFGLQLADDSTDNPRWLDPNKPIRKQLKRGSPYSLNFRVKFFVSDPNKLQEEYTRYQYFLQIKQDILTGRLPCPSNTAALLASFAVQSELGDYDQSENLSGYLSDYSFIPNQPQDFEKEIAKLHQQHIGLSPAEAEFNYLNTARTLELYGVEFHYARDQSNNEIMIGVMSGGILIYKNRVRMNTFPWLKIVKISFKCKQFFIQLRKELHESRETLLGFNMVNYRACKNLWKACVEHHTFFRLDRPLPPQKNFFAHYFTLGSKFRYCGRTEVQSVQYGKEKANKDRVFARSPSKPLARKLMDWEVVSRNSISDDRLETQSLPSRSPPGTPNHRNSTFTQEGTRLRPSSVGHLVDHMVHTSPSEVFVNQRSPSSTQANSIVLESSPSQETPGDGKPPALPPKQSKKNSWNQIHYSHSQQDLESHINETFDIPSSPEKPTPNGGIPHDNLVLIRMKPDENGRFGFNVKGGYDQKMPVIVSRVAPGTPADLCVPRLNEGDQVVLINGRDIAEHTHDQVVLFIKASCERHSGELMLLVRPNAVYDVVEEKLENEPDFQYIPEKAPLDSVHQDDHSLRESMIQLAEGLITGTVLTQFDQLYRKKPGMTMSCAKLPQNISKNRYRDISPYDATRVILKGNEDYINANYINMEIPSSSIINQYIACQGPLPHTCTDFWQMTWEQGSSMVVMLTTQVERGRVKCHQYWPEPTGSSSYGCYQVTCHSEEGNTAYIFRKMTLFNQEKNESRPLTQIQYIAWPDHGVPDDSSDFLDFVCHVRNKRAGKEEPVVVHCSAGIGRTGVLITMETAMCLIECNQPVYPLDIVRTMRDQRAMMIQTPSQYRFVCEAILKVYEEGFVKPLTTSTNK", "experiment": "NVS_ENZ_hPTPN4: NovaScreen (NVS) Enzymatic Assay for human Protein Tyrosine Phosphatase Non-receptor Type 4 (PTPN4) (AID 2283208)", "in_short": "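Screened in duplicate at 25 uM, with hits then titrated to a top concentration of 50 uM. Recombinant Sf9-derived PTPN4 turnover was read by fluorescence with electrophoretic separation, 1.33 h after compound addition. DMSO served as baseline.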"}, "[3]": {"target": "human Protein Tyrosine Phosphatase Non-receptor Type 9 (PTPN9), PTPN9 (gene 5780) (UniProt P43378)", "experiment": "NVS_ENZ_hPTPN9: NovaScreen (NVS) Enzymatic Assay for human Protein Tyrosine Phosphatase Non-receptor Type 9 (PTPN9) (AID 2283209)", "in_short": "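Sf9-expressed enzyme in a cell-free assay, fluorescence read 1.33 h after dosing with mobility-shift separation of substrate and product. Tested at 25 uM in duplicate, then up to 50 uM; signal loss versus DMSO.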"}, "[4]": {"target": "human Protein Tyrosine Phosphatase Receptor Type F (PTPRF), PTPRF (gene 5792) (UniProt P10586)", "experiment": "NVS_ENZ_hPTPRF: NovaScreen (NVS) Enzymatic Assay for human Protein Tyrosine Phosphatase Receptor Type F (PTPRF) (AID 2283213)", "in_short": "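Cell-free fluorescence enzyme assay with recombinant protein and substrate; product separated by electrophoretic mobility shift. Read 1 h after dosing, single 25 uM duplicate screen, then concentration-response up to 50 uM; loss of signal vs DMSO.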"}, "[5]": {"target": "human Protein Tyrosine Phosphatase Receptor Type M (PTPRM), PTPRM (gene 5797) (UniProt P28827)", "sequence (P28827 whole entry, looked up)": "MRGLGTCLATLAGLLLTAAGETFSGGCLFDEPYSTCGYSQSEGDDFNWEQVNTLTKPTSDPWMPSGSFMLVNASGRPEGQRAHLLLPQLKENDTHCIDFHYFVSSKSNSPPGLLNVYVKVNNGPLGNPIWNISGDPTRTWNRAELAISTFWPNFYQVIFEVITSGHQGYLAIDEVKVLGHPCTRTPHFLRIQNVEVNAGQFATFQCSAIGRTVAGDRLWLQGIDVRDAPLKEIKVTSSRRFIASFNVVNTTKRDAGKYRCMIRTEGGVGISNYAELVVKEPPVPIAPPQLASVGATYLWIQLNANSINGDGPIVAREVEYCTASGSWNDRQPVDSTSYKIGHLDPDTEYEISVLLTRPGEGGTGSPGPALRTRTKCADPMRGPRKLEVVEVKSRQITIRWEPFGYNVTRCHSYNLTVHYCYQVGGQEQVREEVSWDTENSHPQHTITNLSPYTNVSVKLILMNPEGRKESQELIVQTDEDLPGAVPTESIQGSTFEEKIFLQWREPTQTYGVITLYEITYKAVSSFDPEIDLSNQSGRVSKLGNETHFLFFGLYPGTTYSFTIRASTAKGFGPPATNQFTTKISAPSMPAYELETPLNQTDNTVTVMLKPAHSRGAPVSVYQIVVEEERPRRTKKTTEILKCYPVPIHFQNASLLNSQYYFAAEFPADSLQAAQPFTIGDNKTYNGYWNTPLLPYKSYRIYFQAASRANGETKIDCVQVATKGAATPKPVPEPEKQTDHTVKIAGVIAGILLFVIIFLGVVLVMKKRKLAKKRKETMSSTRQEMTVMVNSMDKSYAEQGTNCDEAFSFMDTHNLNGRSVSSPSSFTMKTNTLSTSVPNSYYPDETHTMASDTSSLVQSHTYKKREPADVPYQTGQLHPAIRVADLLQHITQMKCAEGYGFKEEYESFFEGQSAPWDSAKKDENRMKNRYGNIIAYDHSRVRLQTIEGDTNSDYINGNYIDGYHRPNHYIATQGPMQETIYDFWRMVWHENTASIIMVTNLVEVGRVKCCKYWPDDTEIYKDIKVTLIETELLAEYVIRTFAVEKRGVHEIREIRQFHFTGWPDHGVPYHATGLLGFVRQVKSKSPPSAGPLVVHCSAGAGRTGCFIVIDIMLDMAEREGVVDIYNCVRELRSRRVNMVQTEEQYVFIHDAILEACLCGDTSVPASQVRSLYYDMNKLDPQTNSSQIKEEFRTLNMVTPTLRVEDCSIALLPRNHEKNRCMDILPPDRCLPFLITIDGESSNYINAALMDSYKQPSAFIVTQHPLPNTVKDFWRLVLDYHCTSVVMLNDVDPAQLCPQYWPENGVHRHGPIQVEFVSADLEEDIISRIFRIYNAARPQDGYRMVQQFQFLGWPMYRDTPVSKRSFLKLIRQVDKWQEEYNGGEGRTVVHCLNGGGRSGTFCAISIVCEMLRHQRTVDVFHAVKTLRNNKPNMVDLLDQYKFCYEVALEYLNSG", "experiment": "NVS_ENZ_hPTPRM: NovaScreen (NVS) Enzymatic Assay for human Protein Tyrosine Phosphatase Receptor Type M (PTPRM) (AID 2283215)", "in_short": "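Read-out is fluorescence after electrophoretic separation of substrate and product, taken 1.33 h post-dosing with recombinant enzyme. Compounds screened at 25 uM in duplicate, then concentration series for actives; activity as signal loss relative to DMSO.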"}, "[6]": {"target": "Tyrosine-protein phosphatase non-receptor type 14 (Homo sapiens) (UniProt Q15678)", "experiment": "NVS_ENZ_hPTPN14: NovaScreen (NVS) Enzymatic Assay for human Protein Tyrosine Phosphatase Non-receptor Type 14 (PTPN14) (AID 2283206)", "in_short": "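Fluorescent substrate turnover by recombinant human PTPN14 was measured 0.5 h after compound addition, with substrate and product separated by mobility shift. Single-point screening at 25 uM, then concentration-response up to 50 uM for chemicals meeting threshold (e.g., 30% inhibition).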"}, "[7]": {"target": "human Protein Tyrosine Phosphatase Receptor Type B (PTPRB), PTPRB (gene 5787) (UniProt P23467)", "sequence (P23467 whole entry, looked up)": "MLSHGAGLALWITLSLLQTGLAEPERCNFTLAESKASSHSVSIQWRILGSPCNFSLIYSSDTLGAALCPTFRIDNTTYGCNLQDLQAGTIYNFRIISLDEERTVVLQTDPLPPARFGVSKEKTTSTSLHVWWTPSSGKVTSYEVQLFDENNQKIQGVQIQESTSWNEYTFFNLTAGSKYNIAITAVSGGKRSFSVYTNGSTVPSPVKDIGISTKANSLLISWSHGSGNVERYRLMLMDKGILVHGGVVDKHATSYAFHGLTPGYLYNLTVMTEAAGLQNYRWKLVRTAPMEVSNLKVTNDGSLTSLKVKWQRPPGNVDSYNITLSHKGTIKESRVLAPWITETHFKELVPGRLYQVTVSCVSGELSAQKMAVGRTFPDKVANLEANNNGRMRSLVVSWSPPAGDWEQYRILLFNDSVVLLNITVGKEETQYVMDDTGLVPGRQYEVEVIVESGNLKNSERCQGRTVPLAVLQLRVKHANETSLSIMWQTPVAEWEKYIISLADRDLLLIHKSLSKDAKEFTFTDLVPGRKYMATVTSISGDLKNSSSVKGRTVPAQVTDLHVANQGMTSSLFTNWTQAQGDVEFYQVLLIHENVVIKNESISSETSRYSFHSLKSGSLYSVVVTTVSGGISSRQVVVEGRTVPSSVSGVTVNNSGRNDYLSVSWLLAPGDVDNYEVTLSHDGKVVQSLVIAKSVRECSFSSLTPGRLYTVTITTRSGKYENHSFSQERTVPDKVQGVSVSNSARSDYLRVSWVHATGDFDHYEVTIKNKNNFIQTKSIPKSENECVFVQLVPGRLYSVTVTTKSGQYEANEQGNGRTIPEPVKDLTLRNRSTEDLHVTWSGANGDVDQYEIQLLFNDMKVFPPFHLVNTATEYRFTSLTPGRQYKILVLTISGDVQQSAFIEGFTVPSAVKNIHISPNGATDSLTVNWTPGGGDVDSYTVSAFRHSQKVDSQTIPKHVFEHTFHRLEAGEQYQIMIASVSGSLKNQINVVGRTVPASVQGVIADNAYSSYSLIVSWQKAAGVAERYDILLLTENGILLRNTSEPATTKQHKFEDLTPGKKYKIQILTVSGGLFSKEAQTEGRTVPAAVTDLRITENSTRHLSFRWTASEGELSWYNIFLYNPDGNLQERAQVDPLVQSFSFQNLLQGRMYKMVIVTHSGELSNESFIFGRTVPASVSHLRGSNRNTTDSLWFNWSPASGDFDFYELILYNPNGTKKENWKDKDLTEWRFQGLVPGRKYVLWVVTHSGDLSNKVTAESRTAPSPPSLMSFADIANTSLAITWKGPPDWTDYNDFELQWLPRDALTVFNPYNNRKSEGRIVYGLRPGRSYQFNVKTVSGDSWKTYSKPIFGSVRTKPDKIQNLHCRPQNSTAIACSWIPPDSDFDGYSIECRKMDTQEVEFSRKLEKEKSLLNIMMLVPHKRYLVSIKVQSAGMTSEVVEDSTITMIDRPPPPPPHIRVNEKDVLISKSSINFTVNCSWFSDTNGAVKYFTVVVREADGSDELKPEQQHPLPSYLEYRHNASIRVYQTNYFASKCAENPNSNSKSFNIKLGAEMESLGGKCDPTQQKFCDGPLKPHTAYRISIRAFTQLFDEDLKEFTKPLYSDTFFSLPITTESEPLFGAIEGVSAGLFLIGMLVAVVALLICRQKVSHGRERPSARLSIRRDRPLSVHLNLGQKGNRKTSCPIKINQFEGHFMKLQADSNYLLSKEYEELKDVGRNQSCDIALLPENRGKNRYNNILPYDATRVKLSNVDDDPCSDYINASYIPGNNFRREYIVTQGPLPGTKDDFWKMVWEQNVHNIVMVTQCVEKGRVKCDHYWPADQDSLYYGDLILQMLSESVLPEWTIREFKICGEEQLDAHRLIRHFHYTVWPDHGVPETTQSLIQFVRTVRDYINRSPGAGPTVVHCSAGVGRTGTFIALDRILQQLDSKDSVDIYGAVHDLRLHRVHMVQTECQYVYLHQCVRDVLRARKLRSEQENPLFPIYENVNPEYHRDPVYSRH", "experiment": "NVS_ENZ_hPTPRB: NovaScreen (NVS) Enzymatic Assay for human Protein Tyrosine Phosphatase Receptor Type B (PTPRB) (AID 2283211)", "in_short": "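Recombinant human PTPRB with a fluorescent substrate, product separated by electrophoretic mobility shift; read 1 h after dosing. Primary screen in duplicate at 25 uM; actives then retested in concentration series; loss of signal versus DMSO.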"}, "[8]": {"target": "human Protein Tyrosine Phosphatase Non-receptor Type 6 (PTPN6), PTPN6 (gene 5777) (UniProt P29350)", "experiment": "NVS_ENZ_hPTPN6: NovaScreen (NVS) Enzymatic Assay for human Protein Tyrosine Phosphatase Non-receptor Type 6 (PTPN6) (AID 2283210)", "in_short": "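Recombinant human PTPN6 from SF9 cells, enzyme activity followed by fluorescence after mobility-shift separation of substrate and product at 1.33 h. Chemicals first tested at a single 25 uM in duplicate, then confirmed across concentration series; loss of signal relative to DMSO.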"}}, "note": "Results filed as inconclusive are left out. Active and inactive are the calls of the source. How the source made its calls: active means hit-call score of the fitted dose curve at least 0.9, where 1 is the maximum; inconclusive means response in the unintended direction; inactive means score below 0.9."}
{"smiles": "CN1CSC(=S)N(C)C1", "values": [{"measurement": "outcome", "setting": "[1]", "result": "inactive"}, {"measurement": "outcome", "setting": "[2]", "result": "inactive"}, {"measurement": "outcome", "setting": "[3]", "result": "inactive"}, {"measurement": "AC50", "setting": "[4]", "result": "10.1 µM (active)"}, {"measurement": "AC50", "setting": "[5]", "result": "25 µM (active)"}]}
{"smiles": "C[C@H]1[C@H](c2ccc(Cl)cc2)SC(=O)N1C(=O)NC1CCCCC1", "values": [{"measurement": "outcome", "setting": "[6]", "result": "inactive"}]}
{"smiles": "O=C(O)C(F)(F)C(F)(F)C(F)(F)C(F)(F)C(F)(F)C(F)(F)C(F)(F)F", "values": [{"measurement": "outcome", "setting": "[1]", "result": "inactive"}, {"measurement": "outcome", "setting": "[7]", "result": "inactive"}, {"measurement": "outcome", "setting": "[5]", "result": "inactive"}]}
{"smiles": "Cc1cc(C)nc(NC(=O)NS(=O)(=O)c2ccccc2C(=O)OC2COC2)n1", "values": [{"measurement": "AC50", "setting": "[2]", "result": "4.96 µM (active)"}, {"measurement": "AC50", "setting": "[3]", "result": "36.7 µM (active)"}, {"measurement": "outcome", "setting": "[5]", "result": "inactive"}]}
{"smiles": "N#Cc1c(Cl)c(Cl)c(Cl)c(C#N)c1Cl", "values": [{"measurement": "outcome", "setting": "[5]", "result": "inactive"}]}
{"smiles": "CCC(C)(C)C(=O)OC1=C(c2ccc(Cl)cc2Cl)C(=O)OC12CCCCC2", "values": [{"measurement": "outcome", "setting": "[5]", "result": "inactive"}]}
{"smiles": "CNC(=O)CSP(=S)(OC)OC", "values": [{"measurement": "outcome", "setting": "[8]", "result": "inactive"}, {"measurement": "outcome", "setting": "[7]", "result": "inactive"}, {"measurement": "outcome", "setting": "[4]", "result": "inactive"}]}
{"smiles": "CC(C)(C)C(O)/C(=C\\c1ccc(Cl)cc1Cl)n1cncn1", "note": "(stereo not given)", "values": [{"measurement": "outcome", "setting": "[1]", "result": "inactive"}]}
{"smiles": "O=C1c2ccccc2C(=O)N1SC(Cl)(Cl)Cl", "values": [{"measurement": "outcome", "setting": "[1]", "result": "inactive"}, {"measurement": "outcome", "setting": "[2]", "result": "inactive"}]}
